# “And” between values parts separate entries of the source, which are not always exact repeats. Equal values may be shown once. Inconclusive results are not listed. A call without a number means that no potency is given here. Some compounds were tested as several samples or in several runs, with calls that do not always agree. A number with no mark means an inactive call. The source made the active and inactive calls. Calls come from the whole dose curve; as a rule, active = well fitted curve in the direction sought with a large enough effect; inconclusive = small, poorly fitted or top-dose-only effect, or another doubt; inactive = no such curve, though single readings can be large; an effect the other way counts as inactive or inconclusive.
# Legend:
# MKL-1 = test: qHTS assay to identify novel small-molecules to repurpose for Merkel cell carcinoma treatment (AID 1296009); settings: MCC and control cell lines, CellTiter-Glo viability, 72 h; series mostly up to 46 µM; note: nearly all actives have a fitted effect of over 60% in size
# Method in brief: (§1)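 Cells were incubated with compound for 72 hr at 37 degree celsius before CellTiter-Glo addition. Luminescence was normalized with no-cell wells as full cytotoxicity and DMSO as baseline.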
# MKL-2 = test: as above; settings: MCC and control cell lines, CellTiter-Glo viability, 72 h; series mostly up to 46 µM
# Method in brief: as §1
# NIH3T3 = test: as above; settings: MCC and control cell lines, CellTiter-Glo viability, 72 h; series mostly up to 44.8 µM
# Method in brief: as §1
# UISO = test: as above; settings: MCC and control cell lines, CellTiter-Glo viability, 72 h; series mostly up to 46 µM
# Method in brief: as §1
# WaGa = test: as above; settings: MCC and control cell lines, CellTiter-Glo viability, 72 h; series mostly up to 46 µM
# Method in brief: as §1
# C33A = test: Primary qHTS to identify gynecologic anti-cancer compounds using libraries of approved drugs and bioactive compounds (AID 1345084); settings: Gynecologic cancer cell panel viability, ATPlite luminescence, 48 h; series mostly up to 57.5 µM; note: nearly all actives have a fitted effect of over 55% in size
# Method in brief: (§2)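 Cells, 1,000 per well, plated 16 h, then exposed 48 h at 37 C to compounds. Viability by ATPlite luminescence after 15 min at room temperature.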
# CAOV3 = test: as above; settings: Gynecologic cancer cell panel viability, ATPlite luminescence, 48 h; series mostly up to 57.5 µM
# Method in brief: as §2
# CASKI = test: as above; settings: Gynecologic cancer cell panel viability, ATPlite luminescence, 48 h; series mostly up to 57.5 µM
# Method in brief: as §2
# Es-2 = test: as above; settings: Gynecologic cancer cell panel viability, ATPlite luminescence, 48 h; series mostly up to 57.5 µM
# Method in brief: as §2
# HeLa = test: as above; settings: Gynecologic cancer cell panel viability, ATPlite luminescence, 48 h; series mostly up to 57.5 µM
# Method in brief: as §2
# Hek293T = test: as above; settings: Gynecologic cancer cell panel viability, ATPlite luminescence, 48 h, control line for the selectivity index; series mostly up to 57.5 µM
# Method in brief: as §2
# JEG-3 = test: as above; settings: Gynecologic cancer cell panel viability, ATPlite luminescence, 48 h; series mostly up to 57.5 µM
# Method in brief: as §2
# OV90 = test: as above; settings: Gynecologic cancer cell panel viability, ATPlite luminescence, 48 h; series mostly up to 57.5 µM
# Method in brief: as §2
# PA-1 = test: as above; settings: Gynecologic cancer cell panel viability, ATPlite luminescence, 48 h; series mostly up to 57.5 µM
# Method in brief: as §2
# SKOV3 = test: as above; settings: Gynecologic cancer cell panel viability, ATPlite luminescence, 48 h; series mostly up to 57.5 µM
# Method in brief: as §2
# Tov-21-G = test: as above; settings: Gynecologic cancer cell panel viability, ATPlite luminescence, 48 h; series mostly up to 57.5 µM
# Method in brief: as §2
# Tov112D = test: as above; settings: Gynecologic cancer cell panel viability, ATPlite luminescence, 48 h; series mostly up to 57.5 µM
# Method in brief: as §2
# [1] = Drug repurposing screens with cells derived from glioblastoma tumor samples (AID 1345199); settings: GBM patient neurospheres viability, ATP luminescence, 48 h; note: nearly all actives have a fitted effect of over 40% in size; note: potency is the fitted concentration of half-maximal effect
# Method in brief: (§3)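 Four patient lines of CD133+ GBM neurospheres were screened at several concentrations; hits were retested in those lines plus three slower-growing GBM lines, using 48-hour treatment and ATP-based viability.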
# astro = test: as above; settings: viability, ATP luminescence, 48 h; series mostly up to 45.9 µM
# Method in brief: as §3
# [2] = at 45.9 µM (top of the series), tumour line B
# [3] = at 45.9 µM (top of the series), tumour line D
# [4] = at 46 µM (top of the series), tumour line A
# [5] = at 46.1 µM (top of the series), tumour line C
# [6] = at 20 µM (top of the series), tumour line C
# [7] = at 21.2 µM (top of the series), tumour line B
# [8] = at 21.2 µM (top of the series), tumour line D
smiles,measurement,setting,value
COc1ccc2[nH]cc(CCNC(C)=O)c2c1,Potency,MKL-1,inactive
same,Potency,MKL-2,inactive
same,outcome,NIH3T3,inactive
same,Potency,UISO,inactive
same,Potency,WaGa,inactive
same,Potency,C33A,inactive
same,Potency,CAOV3,inactive
same,Potency,CASKI,inactive
same,Potency,Es-2,inactive
same,Potency,HeLa,inactive
same,Potency,Hek293T,inactive
same,Potency,JEG-3,inactive
same,Potency,OV90,inactive
same,Potency,PA-1,inactive
same,Potency,SKOV3,inactive
same,Potency,Tov-21-G,inactive
same,Potency,Tov112D,inactive
same,"activity, negative = cell killing",[1]; [2],-3.86%
same,"activity, negative = cell killing",[1]; [3],3.96%
same,"activity, negative = cell killing",[1]; [4],-18.9%
same,"activity, negative = cell killing",[1]; [5],-11.3%
same,Potency,astro,inactive
O=C(c1ccc(F)cc1)C1CCN(CCn2c(=O)[nH]c3ccccc3c2=O)CC1,Potency,MKL-1,inactive
same,Potency,MKL-2,inactive
same,outcome,NIH3T3,inactive
same,Potency,UISO,inactive
same,Potency,WaGa,inactive
same,Potency,C33A,inactive
same,Potency,CASKI,inactive
same,Potency,Es-2,inactive
same,Potency,HeLa,inactive
same,Potency,Hek293T,inactive
same,Potency,JEG-3,inactive
same,Potency,OV90,inactive
same,Potency,PA-1,inactive
same,Potency,SKOV3,inactive
same,Potency,Tov-21-G,inactive
same,Potency,Tov112D,inactive
same,"activity, negative = cell killing",[1]; [3],-39.8%
same,"activity, negative = cell killing",[1]; [5],7.2%
same,Potency,[1]; tumour line A,3.98 µM (active)
CN(CCOc1ccc(NS(C)(=O)=O)cc1)CCc1ccc(NS(C)(=O)=O)cc1,Potency,MKL-1,inactive
same,Potency,MKL-2,inactive
same,outcome,NIH3T3,inactive
same,Potency,UISO,inactive
same,Potency,WaGa,inactive
same,Potency,C33A,inactive
same,Potency,CASKI,inactive
same,Potency,Es-2,inactive
same,Potency,HeLa,inactive
same,Potency,Hek293T,inactive
same,Potency,JEG-3,inactive
same,Potency,OV90,inactive
same,Potency,PA-1,inactive
same,Potency,SKOV3,inactive
same,Potency,Tov-21-G,inactive
same,Potency,Tov112D,inactive
same,"activity, negative = cell killing",[1]; [2],-5.75%
same,"activity, negative = cell killing",[1]; [3],-4.11%
same,"activity, negative = cell killing",[1]; [5],4.34%
same,Potency,astro,inactive
Nc1c2c(nc3ccccc13)CCCC2,Potency,MKL-1,inactive
same,Potency,MKL-2,inactive
same,outcome,NIH3T3,inactive
same,Potency,UISO,inactive
same,Potency,WaGa,inactive
same,Potency,C33A,inactive
same,Potency,CASKI,inactive
same,Potency,Es-2,inactive
same,Potency,HeLa,inactive
same,Potency,Hek293T,inactive
same,Potency,JEG-3,inactive
same,Potency,OV90,inactive
same,Potency,PA-1,inactive
same,Potency,Tov-21-G,inactive
same,Potency,Tov112D,inactive
same,"activity, negative = cell killing",[1]; [2],1.31%
same,"activity, negative = cell killing",[1]; [5],-23.5%
same,Potency,[1]; tumour line A,20 µM (active)
same,Potency,astro,inactive
Nc1nnc(-c2cccc(Cl)c2Cl)c(N)n1,Potency,MKL-1,inactive
same,Potency,MKL-2,inactive
same,outcome,NIH3T3,inactive
same,Potency,UISO,inactive
same,Potency,WaGa,inactive
same,Potency,C33A,inactive
same,Potency,CAOV3,inactive
same,Potency,CASKI,inactive
same,Potency,Es-2,inactive
same,Potency,HeLa,inactive
same,Potency,Hek293T,inactive
same,Potency,JEG-3,inactive
same,Potency,OV90,inactive
same,Potency,PA-1,inactive
same,Potency,SKOV3,inactive
same,Potency,Tov-21-G,inactive
same,Potency,Tov112D,inactive
same,"activity, negative = cell killing",[1]; [2],-10.9%
same,"activity, negative = cell killing",[1]; [3],-13.4%
same,"activity, negative = cell killing",[1]; [4],-13.9%
same,"activity, negative = cell killing",[1]; [5],-25.4%
same,Potency,astro,inactive
Cc1cc(C(C)(C)C)cc(C)c1CC1=NCCN1,Potency,MKL-1,inactive
same,Potency,MKL-2,inactive
same,outcome,NIH3T3,inactive
same,Potency,UISO,inactive
same,Potency,WaGa,inactive
same,Potency,C33A,inactive
same,Potency,CASKI,inactive
same,Potency,JEG-3,inactive
same,Potency,Tov-21-G,inactive
same,Potency,Tov112D,inactive
same,"activity, negative = cell killing",[1]; [6],-2.93%
same,"activity, negative = cell killing",[1]; [7],-9.52%
same,"activity, negative = cell killing",[1]; [8],-25.7%
same,Potency,astro,inactive
CC1(C)O[C@H]2CC(=O)OC[C@]23[C@H]2CC[C@@]4(C)[C@H](c5ccoc5)OC(=O)[C@H]5O[C@]54[C@]2(C)C(=O)C[C@@H]13,Potency,MKL-1,inactive
same,Potency,MKL-2,inactive
same,outcome,NIH3T3,inactive
same,Potency,UISO,inactive
same,Potency,WaGa,inactive
same,Potency,C33A,inactive
same,Potency,CASKI,inactive
same,Potency,Es-2,inactive
same,Potency,HeLa,inactive
same,Potency,Hek293T,inactive
same,Potency,JEG-3,inactive
same,Potency,OV90,inactive
same,Potency,PA-1,inactive
same,Potency,SKOV3,inactive
same,Potency,Tov-21-G,inactive
same,Potency,Tov112D,inactive
same,"activity, negative = cell killing",[1]; [2],-1.56%
same,"activity, negative = cell killing",[1]; [3],-7.18%
same,"activity, negative = cell killing",[1]; [4],-18.9%
same,"activity, negative = cell killing",[1]; [5],3.51%
same,Potency,astro,inactive
Clc1ccc2nsnc2c1NC1=NCCN1,Potency,MKL-1,inactive
same,Potency,MKL-2,inactive
same,outcome,NIH3T3,inactive
same,Potency,UISO,inactive
same,Potency,WaGa,inactive
same,Potency,C33A,inactive
same,Potency,CAOV3,inactive
same,Potency,CASKI,inactive
same,Potency,Es-2,inactive
same,Potency,HeLa,inactive
same,Potency,Hek293T,inactive
same,Potency,JEG-3,inactive
same,Potency,OV90,inactive
same,Potency,PA-1,inactive
same,Potency,SKOV3,inactive
same,Potency,Tov-21-G,inactive
same,Potency,Tov112D,inactive
same,"activity, negative = cell killing",[1]; [2],-9.87%
same,"activity, negative = cell killing",[1]; [3],1.91%
same,"activity, negative = cell killing",[1]; [5],8.38%
same,Potency,astro,inactive
Cc1ccccc1N1C(=O)c2cc(S(N)(=O)=O)c(Cl)cc2NC1C (stereo not drawn),Potency,MKL-1,inactive
same,Potency,MKL-2,inactive
same,outcome,NIH3T3,inactive
same,Potency,UISO,inactive
same,Potency,WaGa,inactive
same,Potency,C33A,inactive
same,Potency,CAOV3,inactive
same,Potency,CASKI,inactive
same,Potency,Es-2,inactive
same,Potency,HeLa,inactive
same,Potency,Hek293T,inactive
same,Potency,JEG-3,inactive
same,Potency,PA-1,inactive
same,Potency,SKOV3,inactive
same,Potency,Tov-21-G,inactive
same,Potency,Tov112D,inactive
same,"activity, negative = cell killing",[1]; [2],-0.853% and -2.25%
same,"activity, negative = cell killing",[1]; [3],16.5% and -1.42%
same,"activity, negative = cell killing",[1]; [4],-25.2%
same,"activity, negative = cell killing",[1]; [5],-19% and -29.3%
same,Potency,[1]; tumour line A,35.5 µM (active)
same,Potency,astro,inactive
COc1ccccc1OCC(O)CN1CCN(CC(=O)Nc2c(C)cccc2C)CC1 (stereo not drawn),Potency,MKL-1,inactive
same,Potency,MKL-2,inactive
same,outcome,NIH3T3,inactive
same,Potency,UISO,inactive
same,Potency,WaGa,inactive
same,Potency,C33A,inactive
same,Potency,CAOV3,inactive
same,Potency,CASKI,inactive
same,Potency,Es-2,inactive
same,Potency,HeLa,inactive
same,Potency,Hek293T,inactive
same,Potency,JEG-3,inactive
same,Potency,OV90,inactive
same,Potency,PA-1,inactive
same,Potency,SKOV3,inactive
same,Potency,Tov-21-G,inactive
same,Potency,Tov112D,inactive
same,"activity, negative = cell killing",[1]; [2],-2.09%
same,"activity, negative = cell killing",[1]; [3],-4.68%
same,"activity, negative = cell killing",[1]; [5],-16.2%
same,Potency,astro,inactive
COc1ccc(C2CNC(=O)C2)cc1OC1CCCC1 (stereo not drawn),Potency,MKL-1,inactive
same,Potency,MKL-2,inactive
same,outcome,NIH3T3,inactive
same,Potency,UISO,inactive
same,Potency,WaGa,inactive
same,Potency,C33A,inactive
same,Potency,CAOV3,inactive
same,Potency,CASKI,inactive
same,Potency,Es-2,inactive
same,Potency,HeLa,inactive
same,Potency,Hek293T,inactive
same,Potency,JEG-3,inactive
same,Potency,OV90,inactive
same,Potency,PA-1,inactive
same,Potency,SKOV3,inactive
same,Potency,Tov-21-G,inactive
same,Potency,Tov112D,inactive
same,"activity, negative = cell killing",[1]; [6],-0.6%
same,"activity, negative = cell killing",[1]; [7],-12.9%
same,"activity, negative = cell killing",[1]; [8],-16.7%
same,"activity, negative = cell killing","[1]; at 21.3 µM (top of the series), tumour line A",-26.3%
same,Potency,astro,inactive

# Reference: PubChem BioAssay (NCATS)
